Source: ChEMBL document CHEMBL3988442, “University of Dundee, Small-Polar-MMV Screening Library” (2021)
Among all 66,000 compounds or so, about 960 (1.5%) showed an effect of 50% or more. The full list was thinned out, with strong results kept by preference.

Tested on: Trypanosoma brucei
Experiment: Trypanosoma brucei 72 hour study
Type: functional, organism-based
Parameters: scale not given: in the data most compounds retested in dose-response had high values

Cn1cc(CNC2CCc3c(ccc(=O)n3Cc3ccncc3)C2)cn1.O=C(O)C(F)(F)F.O=C(O)C(F)(F)F (centres undefined)
Percent Effect (30.3 µM, […]): 3.089%

CCc1cc(N(C)Cc2ccncn2)n2nc(C)c(C)c2n1
Percent Effect (30 µM, 30.03 µM): 25.26%

CCc1cc(N(C)Cc2ccno2)n2nc(C)c(C)c2n1
Percent Effect (30 µM, 30.03 µM): 69.73%

CCc1cc(N(C)Cc2ccnc(C)c2)n2nc(C)c(C)c2n1
Percent Effect (30 µM, 30.03 µM): -13.68%

CC(=O)N1CCCN(C(=O)c2ccc(=O)n(C)c2)c2ccccc21
Percent Effect (30.3 µM, […]): -14.08%

Cn1cc(N2CC3(CCN(CC4CC4)CC3)OCC2=O)cn1.O=C(O)C(F)(F)F
Percent Effect (30 µM, 30.03 µM): -14.55%

O=C(NCCC1=CCCCC1)c1n[nH]c2c1CCCC2
Percent Effect (30.3 µM, […]): 9.564%

Cc1cc(C(=O)N2CCN(C)CC2)nn1CC(=O)NCc1cccs1.Cl
Percent Effect (30.3 µM, […]): 4.887%

CN1CCc2c(C#N)c(NCC3CCCO3)n3cnnc3c2C1.Cl (centres undefined)
Percent Effect (30 µM, 30.03 µM): -22.69%

CC(NC(=O)CSCC(N)=O)c1ccccc1Oc1ccccc1 (centres undefined)
Percent Effect (30.3 µM, […]): 5.896%

CN1[C@H](CN2CCCC2)C[C@@H]2CN(C(=O)c3cccn3C)CC[C@@H]21.O=C(O)C(F)(F)F.O=C(O)C(F)(F)F
Percent Effect (30.3 µM, […]): 14%

O=S(=O)(Nc1cnn(C2CCOCC2)c1)c1ccc(F)c(F)c1
Percent Effect (30 µM, 30.03 µM): 51.53%

O=C(O)c1cc(S(=O)(=O)Nc2cnn(C3CCOCC3)c2)ccc1F
Percent Effect (30 µM, 30.03 µM): -3.686%

Cc1ccc(S(=O)(=O)Nc2cnn(C3CCOCC3)c2)cc1C
Percent Effect (30 µM, 30.03 µM): -12.07%

CC(C)CS(=O)(=O)N1CCC2(CN(c3ccsc3)C(=O)CN2C)C1.O=C(O)C(F)(F)F (centres undefined)
Percent Effect (30 µM, 30.03 µM): -44.48%

Cl.NCCC(=O)Nc1ccc(-c2ccccc2)cc1
Percent Effect (30.3 µM, […]): 22.23%
Percent Effect (10 mM, 10 mM as filed; unlikely as a test dose): 97.12%

O=C(CCn1ccccc1=O)Nc1ccc(C(=O)O)cc1
Percent Effect (30 µM, 30.03 µM): 4.206%

CC(=O)Nc1ccc(-c2ccccc2NC(=O)CN)cc1
Percent Effect (30 µM, 30.03 µM): -52.76%

O=C(O)C(F)(F)F.O=C([C@H]1C[C@H]2OCC[C@H]2N(CC2CC2)C1)N1CCCCO1
Percent Effect (30.3 µM, […]): -275.5%

O=C(O)C(F)(F)F.O=C1COC2(CCN(Cc3ccsc3)CC2)CN1
Percent Effect (30 µM, 30.03 µM): -11.85%

CS(=O)(=O)NCC1CCCN(Cc2ccccc2F)C1 (centres undefined)
Percent Effect (30 µM, 30.03 µM): -12.86%

COC1CCN(C(=O)Nc2ccccc2)CC(=O)N(C)c2ccccc21 (centres undefined)
Percent Effect (30.3 µM, […]): 83.76%

COC1CCN(C(=O)C2CCCC2)CC(=O)N(C)c2ccccc21 (centres undefined)
Percent Effect (30.3 µM, […]): -34.54%

COC1CN(C(=O)Nc2ccccc2)CCC(=O)N(C)c2ccccc21 (centres undefined)
Percent Effect (30.3 µM, […]): -31.75%

COCCOc1cccc(CNCc2c(C)nn(C)c2N(C)C)c1
Percent Effect (10 µM): -49.16%

Cc1nc(C)n(CC2CN(c3ncnc4[nH]ccc34)CCO2)n1 (centres undefined)
Percent Effect (30 µM, 30.03 µM): 20.56%

Cc1nc(C)n(CC2CCCN(c3ncnc4ccccc34)C2)n1 (centres undefined)
Percent Effect (30.3 µM, […]): 12.87%

Cc1nc(C)n(CC2CCCN(c3ncnc4[nH]ccc34)C2)n1 (centres undefined)
Percent Effect (30 µM, 30.03 µM): 50.76%

CC(C)NC(=O)[C@@]12CCO[C@@H]1CCN(Cc1ccco1)C2.O=C(O)C(F)(F)F
Percent Effect (30.3 µM, […]): -46.6%

COc1cc(C)c(-c2ccc(F)c3c2OC(CN)C3)cc1C (centres undefined)
Percent Effect (30 µM, 30.03 µM): -14.37%

CCN1CCn2c(C)cnc2C12CCN(C(=O)N(C)C)CC2.O=C(O)C(F)(F)F.O=C(O)C(F)(F)F
Percent Effect (30.3 µM, […]): -17.98%

CC(C)(C)c1cnc(CN2CCCCC2Cn2cccn2)o1 (centres undefined)
Percent Effect (30.3 µM, […]): -24.92%
Percent Effect (10 mM, 10 mM as filed; unlikely as a test dose): -80.62%

Cc1cc(C)n(CC2CCCN2Cc2ncc(C(C)(C)C)o2)n1 (centres undefined)
Percent Effect (30.3 µM, […]): 1.727%
Percent Effect (10 mM, 10 mM as filed; unlikely as a test dose): -8.311%

CCC1CCCCN1Cc1ncc(C(C)(C)C)o1 (centres undefined)
Percent Effect (30.3 µM, […]): 100.3%
Percent Effect (10 mM, 10 mM as filed; unlikely as a test dose): -33.47%

Cc1nc(C)n(CC2CCCCN2Cc2ncc(C(C)(C)C)o2)n1 (centres undefined)
Percent Effect (30 µM, 30.03 µM): 13.64%

Cc1nc(C)n(CC2CCCN2Cc2ncc(C(C)(C)C)o2)n1 (centres undefined)
Percent Effect (30.3 µM, […]): 101.7%
Percent Effect (10 mM, 10 mM as filed; unlikely as a test dose): -27.43%

CC(C)(C)c1cnc(CN2CCC[C@H]2CO)o1
Percent Effect (30 µM, 30.03 µM): 19.26%

CN(C)C(=O)c1cnc2n1CCN(Cc1ccccc1)C2.O=C(O)C(F)(F)F
Percent Effect (30 µM, 30.03 µM): -11.93%

FC(F)(F)c1cccc(OC2CCN(Cc3ncc[nH]3)CC2)c1
Percent Effect (30 µM, 30.03 µM): -13.87%

CCN1C[C@@H]2[C@@H](OC)CCN(S(=O)(=O)c3ccccc3F)[C@@H]2C1.O=C(O)C(F)(F)F
Percent Effect (30 µM, 30.03 µM): 30.94%

CN(C)C(=O)N1CC2(CCNCC2)c2cc(Cl)ccc21.Cl
Percent Effect (30.3 µM, […]): -10.23%

Cc1cc(C)c(-c2nc(-c3c(C)ncc4c3CCNC4)no2)o1
Percent Effect (30 µM, 30.03 µM): -0.4206%

c1ncn(CC2CCCN(Cc3noc(C4CC4)n3)C2)n1 (centres undefined)
Percent Effect (30.3 µM, […]): -10.36%

COc1cccc(OC)c1CN1CC(=O)N(c2ccc(C)cc2)CC1C (centres undefined)
Percent Effect (30 µM, 30.03 µM): 102.6%

Cc1ccc2nc(-c3nc4c([nH]3)CCCNC4=O)cn2c1
Percent Effect (30 µM, 30.03 µM): 99.29%

CNC(=O)CC1CCN(Cc2nc(-c3ccc(SC)cc3)oc2C)CC1
Percent Effect (30.3 µM, […]): 15.19%

CCCC(=O)N(CCCN1CCOCC1)c1nc2c(F)cccc2s1.Cl
Percent Effect (30.3 µM, […]): 24.42%

Cl.Cn1ncc2c1CCCC2NCc1cccc(F)c1 (centres undefined)
Percent Effect (30.3 µM, […]): -9.663%

CCS(=O)(=O)c1ccccc1N1CCC(NC(=O)c2ccc[nH]2)CC1
Percent Effect (30 µM, 30.03 µM): 54.24%

CN(C)C(=O)COCC1CN(S(C)(=O)=O)Cc2ncn(C)c21.O=C(O)C(F)(F)F (centres undefined)
Percent Effect (30.3 µM, […]): -29.75%

COCCN1CCC(CNC(=O)C2(c3ccccc3)CCC2)C1 (centres undefined)
Percent Effect (30.3 µM, […]): -7.306%

O=C(Cn1c(=O)oc2ccccc21)NCC1(O)CCc2ccccc2C1 (centres undefined)
Percent Effect (30 µM, 30.03 µM): -11.94%

Cc1nnc([C@@]23CCO[C@@H]2CCN(S(=O)(=O)c2ccccc2)C3)o1
Percent Effect (30.3 µM, […]): -46.55%

CCCS(=O)(=O)N1CCO[C@H]2[C@@H](Oc3cccnc3)CC[C@@H]21.O=C(O)C(F)(F)F
Percent Effect (30.3 µM, […]): -3.605%

O=C(O)C(F)(F)F.O=C(c1cscn1)N1CC[C@@H]2[C@@H]1CCN2CC1CCOC1 (some centres undefined)
Percent Effect (30.3 µM, […]): -46.23%

Cn1cc(-c2csc(N3CCSCC3)n2)cn1
Percent Effect (30 µM, 30.03 µM): -20.97%

O=C(CN1CC(c2nc(Cc3ccccc3)no2)C1)NCC1CCCO1.O=C(O)C(=O)O (centres undefined)
Percent Effect (30.3 µM, […]): 6.981%

CC(C)NC(=O)c1cc2c(c3ccccc3n2C)n1C(=O)N(C)C
Percent Effect (30 µM, 30.03 µM): 61.67%

Cc1nc(C)n(CC2CCCN(Cc3nnc(C(C)(C)C)o3)C2)n1 (centres undefined)
Percent Effect (30 µM, 30.03 µM): 14.46%

CN(C)CCN1CCCC12CCN(Cc1nccn1C)CC2.O=C(O)C(F)(F)F.O=C(O)C(F)(F)F.O=C(O)C(F)(F)F
Percent Effect (30.3 µM, […]): -91.45%

Cc1c(C)n(Cc2ccccn2)c2nc3c(c(N)c12)CCCC3
Percent Effect (30 µM, 30.03 µM): 14.96%

CC1(C)CC(N(Cc2ccncc2)Cc2cccnc2)CC(C)(C)N1.O=C(O)CC(O)(CC(=O)O)C(=O)O
Percent Effect (30.3 µM, […]): 3.133%

COc1cccc(-c2noc(-c3ccc(NCC4CC4)nc3)n2)c1OC
Percent Effect (30 µM, 30.03 µM): 64.24%

COc1cccc(Nc2nc(C3CCNCC3)c3ccccn23)c1.Cl
Percent Effect (30.3 µM, […]): 24.37%

CCn1ccnc1CN1CCCC(CO)(Cc2cccc(Cl)c2)C1 (centres undefined)
Percent Effect (30 µM, 30.03 µM): 109.3%

Cc1csc2c(N3CCNC(C(=O)NCc4cccnc4)C3)ncnc12 (centres undefined)
Percent Effect (30 µM, 30.03 µM): -5.987%

CCCn1cc(-c2cc(-c3cc(CC)n[nH]3)c(C#N)c(N)n2)c(C)n1
Percent Effect (30 µM, 30.03 µM): 41.43%

CC(C)(C)c1nc(CC(=O)NC2CCN(C3CC3)C2)cs1 (centres undefined)
Percent Effect (30.3 µM, […]): 99.7%

Fc1cnc(N2C[C@@H]3COC[C@]3(COc3ccccn3)C2)nc1.O=C(O)C(F)(F)F.O=C(O)C(F)(F)F
Percent Effect (30.3 µM, […]): -2.43%

CC(C)CC(=O)N1CC(=O)c2sc(Nc3ccc(F)cc3)nc2C1
Percent Effect (30.3 µM, […]): -26.14%

CC(C)c1cc(=O)[nH]c(C(C)(C)N)n1.Cl
Percent Effect (30 µM, 30.03 µM): -29.56%

Cn1cnnc1C1CCN(C(=O)c2cc(-c3ccccc3)on2)CC1
Percent Effect (30 µM, 30.03 µM): -50.55%

Cc1ccc(C2COCCN2C(=O)c2cccc(N(C)C)c2)o1 (centres undefined)
Percent Effect (30 µM, 30.03 µM): 50.27%

O=C(C1CCOCC1)N1CCc2ncc(CN3CCOCC3)n2CC1.O=C(O)C(F)(F)F
Percent Effect (30.3 µM, […]): -405.3%

Cc1nc(NC(=O)C2CCCN(C(=O)C3CC3)C2)sc1C (centres undefined)
Percent Effect (30 µM, 30.03 µM): -11.09%

N#Cc1cn(C2CC2)c(=O)n(Cc2noc(-c3cccs3)n2)c1=O
Percent Effect (30.3 µM, […]): 18.62%

CSc1ccc(-c2nc(CN3CCNCC3C)c(C)o2)cc1 (centres undefined)
Percent Effect (30.3 µM, […]): 65.66%

O=C(O)C(F)(F)F.O=C(c1ncccn1)N1C[C@H]2CCC[C@@]2(COc2ccccn2)C1
Percent Effect (30 µM, 30.03 µM): 19.9%

CC1=N[C@@]2(CC[C@@H]3CN(Cc4ccccc4)C[C@@H]32)C(=O)N1CC1CC1.O=C(O)C(F)(F)F
Percent Effect (30.3 µM, […]): -40.35%

O=C(O)C(F)(F)F.O=C(O)C(F)(F)F.c1cnc(N2C[C@H]3CCN(CCN4CCCC4)C[C@H]3C2)cn1
Percent Effect (30.3 µM, […]): 4.729%

O=C1CN(C(=O)[C@H]2CC[C@]3(CC2)CNC(=O)c2ccccc2O3)CCN1
Percent Effect (30.3 µM, […]): -6.646%

COc1ccc(C2Nc3ccccc3C3=NCCCN32)cc1OC (centres undefined)
Percent Effect (30 µM, 30.03 µM): -8.154%

CCN1CCCC(O)(c2nc(C)c(CCOc3ccc(F)cc3)s2)CC1 (centres undefined)
Percent Effect (30.3 µM, […]): -11.99%

Cn1cc(-c2ncc(C(=O)NCCCn3ccccc3=O)s2)cn1
Percent Effect (30 µM, 30.03 µM): 73.43%

CN(CCO)CC1COCCN1C(=O)C1CCCCC1.O=CO (centres undefined)
Percent Effect (30 µM, 30.03 µM): -4.713%

CCc1ccc(S(=O)(=O)N2Cc3c(CN(C)C)nn(C)c3C2)cc1.O=C(O)C(F)(F)F
Percent Effect (30.3 µM, […]): -1.293%

CO[C@@H]1CCN(Cc2cnn(C)c2)[C@@H]2CN(Cc3cccnc3)C[C@@H]21.O=C(O)C(F)(F)F.O=C(O)C(F)(F)F.O=C(O)C(F)(F)F
Percent Effect (30 µM, 30.03 µM): -0.5656%

CC(C)NC(=O)Cn1ccc2c(Cl)cccc21
Percent Effect (30 µM, 30.03 µM): -29.64%

Cc1ncsc1CN1C[C@@H]2COC[C@]2(C(=O)NCC2CC2)C1.O=C(O)C(F)(F)F
Percent Effect (30 µM, 30.03 µM): -10.84%

Cn1cccc1C(O)CNS(=O)(=O)c1ccccc1Br (centres undefined)
Percent Effect (30.3 µM, […]): 101.8%

O=c1[nH]ncc(NCCOc2ccc3c(c2)CCC3)c1Cl
Percent Effect (30 µM, 30.03 µM): 6.404%

C1CCCN(CC2CCCN(Cc3noc(C4CC4)n3)C2)CC1 (centres undefined)
Percent Effect (30.3 µM, […]): 63.76%

CC(NC(=O)NCCCN1CCCCCC1=O)c1nncn1C (centres undefined)
Percent Effect (30.3 µM, […]): -29.33%

O=C1CCC2(CCN(Cc3cscn3)CC2)CN1[C@H]1CC[C@H](O)CC1
Percent Effect (30 µM, 30.03 µM): -1.213%
